# Reference: PubChem BioAssay (EPA / NIEHS)
# Calls of active or inactive are those of the source. The calls were made as follows: active = hit-call score of the fitted dose curve at least 0.9, where 1 is the maximum; inactive = score below 0.9.
# How the values were obtained:
# Conditions in all cases: mRNA level, 48 h; actives raise or lower the signal
# [1] = read-out: CYP2C9 (gene 1559); assay: LTEA_HepaRG_CYP2C9: Life Technologies and Expression Analysis (LTEA) Assay for CYP2C9 using HepaRG (AID 2283484)
# How it was run: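 Differentiated human HepaRG cells in serum-free induction medium were exposed 48 h to chemicals in 8-point half-log series from 100 uM (0.5% DMSO), in duplicate. CYP2C9 mRNA was measured by qRT-PCR, normalized to ACTB/GAPDH/POLR2A, with bidirectional fitting versus DMSO.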
# [2] = read-out: CYP2E1 (gene 1571); assay: LTEA_HepaRG_CYP2E1: Life Technologies and Expression Analysis (LTEA) Assay for CYP2E1 using HepaRG (AID 2283485)
# How it was run: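 HepaRG cells, plated 48 h, then exposed 48 h in serum-free induction medium to eight half-log concentrations from 100 uM in 0.5% DMSO, duplicate. CYP2E1 mRNA by qRT-PCR, normalized to ACTB/GAPDH/POLR2A; bidirectional fit versus DMSO.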
# [3] = read-out: CYP4A11 (gene 1579); assay: LTEA_HepaRG_CYP4A11: Life Technologies and Expression Analysis (LTEA) Assay for CYP4A11 using HepaRG (AID 2283486)
# How it was run: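 Readout is CYP4A11 transcript level by qRT-PCR, normalized to three housekeeping genes and fitted bidirectionally against 0.5% DMSO. Human HepaRG cells were treated 48 h, in duplicate, with an 8-point half-log series topping at 100 uM.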
# [4] = read-out: Cytochrome P450 3A4 (Homo sapiens) (UniProt P08684); assay: LTEA_HepaRG_CYP3A4: Life Technologies and Expression Analysis (LTEA) Assay for CYP3A4 using HepaRG (AID 2283487)
# How it was run: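 HepaRG, 48 h exposure, 8-pt CRC from 100 uM (half-log), 0.5% DMSO, duplicates; serum-free induction medium. Readout: CYP3A4 mRNA, qRT-PCR, ACTB/GAPDH/POLR2A normalization. Bidirectional fit vs DMSO.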
# [5] = read-out: DNA damage-inducible transcript 3 (DDIT3), DDIT3 (gene 1649); assay: LTEA_HepaRG_DDIT3: Life Technologies and Expression Analysis (LTEA) Assay for DNA damage-inducible transcript 3 (DDIT3) using HepaRG (AID 2283488)
# How it was run: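 HepaRG cells, 48 h after plating, exposed 48 h in serum-free induction medium to 8 half-log concentrations up to 100 uM in 0.5% DMSO, in duplicate. DDIT3 mRNA measured by TaqMan qRT-PCR, normalized to ACTB, GAPDH and POLR2A. Fitted bidirectionally against DMSO.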
# [6] = read-out: Pro-epidermal growth factor (Homo sapiens) (UniProt P01133); assay: LTEA_HepaRG_EGF: Life Technologies and Expression Analysis (LTEA) Assay for Epidermal growth factor (EGF) using HepaRG (AID 2283489)
# How it was run: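 EGF transcript measured by Fluidigm TaqMan qRT-PCR with three housekeeping genes for normalization, 48 h after dosing HepaRG cultures in duplicate (top 100 uM, half-log steps, 0.5% DMSO vehicle). Gain or loss relative to DMSO fitted.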
# [7] = read-out: Early growth response protein 1 (EGR1) transcription factor, EGR1 (gene 1958); assay: LTEA_HepaRG_EGR1: Life Technologies and Expression Analysis (LTEA) Assay for Early growth response protein 1 (EGR1) transcription factor using HepaRG (AID 2283490)
# How it was run: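 Differentiated HepaRG cells in serum-free induction medium exposed 48 hours, duplicate, to 8 half-log concentrations up to 100 uM in 0.5% DMSO. EGR1 mRNA measured by TaqMan qRT-PCR, normalized to ACTB, GAPDH, POLR2A; bidirectional fit versus DMSO.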
# [8] = read-out: Ezrin (EZR), EZR (gene 7430); assay: LTEA_HepaRG_EZR: Life Technologies and Expression Analysis (LTEA) Assay for Ezrin (EZR) using HepaRG (AID 2283491)
# How it was run: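 Read-out is EZR transcript level by qRT-PCR, normalized to three housekeeping genes and fitted bidirectionally against the DMSO control. Human HepaRG cells received test chemicals for 48 h at eight half-log concentrations up to 100 uM in 0.5% DMSO.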
# [9] = read-out: Cytochrome P450 3A7 (Homo sapiens) (UniProt P24462); assay: LTEA_HepaRG_CYP3A7: Life Technologies and Expression Analysis (LTEA) Assay for CYP3A7 using HepaRG (AID 2283492)
# How it was run: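 CYP3A7 transcript measured by qRT-PCR (ACTB, GAPDH, POLR2A normalization) after 48 h chemical exposure of HepaRG cells in duplicate. Eight half-log concentrations, maximum 100 uM, 0.5% DMSO vehicle; bidirectional curve fitting against DMSO baseline.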
# [10] = read-out: CYP3A5 (gene 1577); assay: LTEA_HepaRG_CYP3A5: Life Technologies and Expression Analysis (LTEA) Assay for CYP3A5 using HepaRG (AID 2283493)
# How it was run: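 HepaRG cells, plated 48 h then in serum-free induction medium, dosed in duplicate for 48 h with eight half-log concentrations up to 100 uM in 0.5% DMSO. Gene mRNA by Fluidigm TaqMan qRT-PCR, normalized to ACTB, GAPDH, POLR2A.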
# [11] = read-out: Fatty Acid-Binding Protein 1 (FABP1), FABP1 (gene 2168); assay: LTEA_HepaRG_FABP1: Life Technologies and Expression Analysis (LTEA) Assay for Fatty Acid-Binding Protein 1 (FABP1) using HepaRG (AID 2283494)
# How it was run: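 Differentiated human HepaRG cells exposed 48 h in serum-free induction medium to eight half-log concentrations up to 100 uM (0.5% DMSO), duplicate. FABP1 mRNA by qRT-PCR, normalised to ACTB, GAPDH, POLR2A; bidirectional fitting against DMSO.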
# [12] = read-out: Cytochrome P450 4A22 (Homo sapiens) (UniProt Q5TCH4); assay: LTEA_HepaRG_CYP4A22: Life Technologies and Expression Analysis (LTEA) Assay for Cytochrome P450 4A22 (CYP4A22) using HepaRG (AID 2283495)
# How it was run: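 Gene expression measured by qRT-PCR against three housekeeping genes (ACTB, GAPDH, POLR2A), with gain or loss fitted relative to 0.5% DMSO vehicle. HepaRG cultures received 48 h chemical treatment, top concentration 100 uM, half-log steps, duplicate wells.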
# [13] = read-out: Cytochrome P450 7A1 (Homo sapiens) (UniProt P22680); assay: LTEA_HepaRG_CYP7A1: Life Technologies and Expression Analysis (LTEA) Assay for Cytochrome P450 7A1 (CYP7A1) using HepaRG (AID 2283496)
# How it was run: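 HepaRG cells plated 48 h, then switched to serum-free induction medium and exposed in duplicate for 48 h to 8-point half-log series from 100 uM in 0.5% DMSO. CYP7A1 mRNA by qRT-PCR (TaqMan), normalized to ACTB/GAPDH/POLR2A; bidirectional fit versus DMSO.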
# [14] = read-out: Glutathione S-Transferase (GSTA2), GSTA2 (gene 2939); assay: LTEA_HepaRG_GSTA2: Life Technologies and Expression Analysis (LTEA) Assay for Glutathione S-Transferase (GSTA2) using HepaRG (AID 2283497)
# How it was run: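 Differentiated human HepaRG cells were exposed in duplicate for 48 h in serum-free induction medium, 8 points from 100 uM top in half-log steps, 0.5% DMSO. GSTA2 mRNA was measured by TaqMan qRT-PCR, normalized to ACTB, GAPDH and POLR2A; bidirectional fit versus DMSO.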
# [15] = read-out: Glutamate-cysteine ligase catalytic (GCLC), GCLC (gene 2729); assay: LTEA_HepaRG_GCLC: Life Technologies and Expression Analysis (LTEA) Assay for Glutamate-cysteine ligase catalytic (GCLC) using HepaRG (AID 2283498)
# How it was run: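 Differentiated HepaRG cells exposed 48 h in serum-free induction medium, eight-point half-log series topping at 100 uM in 0.5% DMSO, duplicates. GCLC mRNA by qRT-PCR normalized to ACTB, GAPDH and POLR2A, fitted bidirectionally versus DMSO.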
# [16] = read-out: growth arrest and DNA damage 45 (GADD45G), GADD45G (gene 10912); assay: LTEA_HepaRG_GADD45G: Life Technologies and Expression Analysis (LTEA) Assay for growth arrest and DNA damage 45 (GADD45G) using HepaRG (AID 2283499)
# How it was run: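 GADD45G transcript level by qRT-PCR (housekeeping-normalized: ACTB, GAPDH, POLR2A) after 48 h chemical treatment of a single HepaRG lot in serum-free induction medium; eight-point half-log series up to 100 uM in 0.5% DMSO, duplicates, up- or down-regulation scored.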
# [17] = read-out: Glutamate-cysteine ligase regulatory (GCLM), GCLM (gene 2730); assay: LTEA_HepaRG_GCLM: Life Technologies and Expression Analysis (LTEA) Assay for Glutamate-cysteine ligase regulatory (GCLM) using HepaRG (AID 2283500)
# How it was run: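 Differentiated HepaRG cells exposed 48 h in serum-free induction medium to eight half-log concentrations up to 100 uM (0.5% DMSO). GCLM mRNA by TaqMan qRT-PCR, normalized to ACTB, GAPDH and POLR2A; bidirectional fit versus DMSO.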
# [18] = read-out: Glutathione S-transferase M3 (GSTM3), GSTM3 (gene 2947); assay: LTEA_HepaRG_GSTM3: Life Technologies and Expression Analysis (LTEA) Assay for Glutathione S-transferase M3 (GSTM3) using HepaRG (AID 2283501)
# How it was run: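 GSTM3 transcript levels came from Fluidigm TaqMan qRT-PCR normalized to three housekeeping genes, fitted in both directions against DMSO. HepaRG cultures received chemicals for 48 h in serum-free induction medium (0.5% DMSO), 8 half-log concentrations up to 100 uM, duplicate.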
# [19] = read-out: Heat shock 70 kDa protein 1 (HSPA1A), gene 3303; assay: LTEA_HepaRG_HSPA1A: Life Technologies and Expression Analysis (LTEA) Assay for Heat shock 70 kDa protein 1 (HSPA1A) using HepaRG (AID 2283502)
# How it was run: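 Human HepaRG cells in serum-free induction medium were exposed in duplicate for 48 h to 8 half-log concentrations, highest 100 uM, in 0.5% DMSO. HSPA1A mRNA read by TaqMan qRT-PCR, normalized to ACTB, GAPDH, POLR2A, fitted bidirectionally against DMSO.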
# [20] = read-out: Hypoxia-inducible factor 1-alpha (Homo sapiens) (UniProt Q16665); assay: LTEA_HepaRG_HIF1A: Life Technologies and Expression Analysis (LTEA) Assay for Hypoxia-inducible factor 1 (HIF1A) Trancription factor using HepaRG (AID 2283503)
# How it was run: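 Differentiated HepaRG cells in serum-free induction medium exposed 48 h, in duplicate, to 8-point half-log series from 100 uM in 0.5% DMSO. HIF1A mRNA measured by TaqMan qRT-PCR, normalized to ACTB/GAPDH/POLR2A, fitted bidirectionally versus DMSO.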
# Chain of Cytochrome P450 3A7 (Homo sapiens) (P24462 whole entry, looked up): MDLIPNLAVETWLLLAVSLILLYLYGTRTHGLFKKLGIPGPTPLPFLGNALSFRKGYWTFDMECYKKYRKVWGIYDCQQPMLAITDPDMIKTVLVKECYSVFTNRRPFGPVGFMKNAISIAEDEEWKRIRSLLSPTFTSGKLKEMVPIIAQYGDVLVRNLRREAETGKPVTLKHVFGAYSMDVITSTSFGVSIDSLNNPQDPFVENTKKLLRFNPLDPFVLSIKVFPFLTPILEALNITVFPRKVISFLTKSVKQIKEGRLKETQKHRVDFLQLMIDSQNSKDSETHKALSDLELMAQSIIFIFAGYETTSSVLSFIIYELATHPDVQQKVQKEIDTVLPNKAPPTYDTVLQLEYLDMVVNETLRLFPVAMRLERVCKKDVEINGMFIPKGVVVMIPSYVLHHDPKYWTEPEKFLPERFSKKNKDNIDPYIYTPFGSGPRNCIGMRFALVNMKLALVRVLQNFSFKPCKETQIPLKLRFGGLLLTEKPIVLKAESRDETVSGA
# Chain of Hypoxia-inducible factor 1-alpha (Homo sapiens) (Q16665 whole entry, looked up): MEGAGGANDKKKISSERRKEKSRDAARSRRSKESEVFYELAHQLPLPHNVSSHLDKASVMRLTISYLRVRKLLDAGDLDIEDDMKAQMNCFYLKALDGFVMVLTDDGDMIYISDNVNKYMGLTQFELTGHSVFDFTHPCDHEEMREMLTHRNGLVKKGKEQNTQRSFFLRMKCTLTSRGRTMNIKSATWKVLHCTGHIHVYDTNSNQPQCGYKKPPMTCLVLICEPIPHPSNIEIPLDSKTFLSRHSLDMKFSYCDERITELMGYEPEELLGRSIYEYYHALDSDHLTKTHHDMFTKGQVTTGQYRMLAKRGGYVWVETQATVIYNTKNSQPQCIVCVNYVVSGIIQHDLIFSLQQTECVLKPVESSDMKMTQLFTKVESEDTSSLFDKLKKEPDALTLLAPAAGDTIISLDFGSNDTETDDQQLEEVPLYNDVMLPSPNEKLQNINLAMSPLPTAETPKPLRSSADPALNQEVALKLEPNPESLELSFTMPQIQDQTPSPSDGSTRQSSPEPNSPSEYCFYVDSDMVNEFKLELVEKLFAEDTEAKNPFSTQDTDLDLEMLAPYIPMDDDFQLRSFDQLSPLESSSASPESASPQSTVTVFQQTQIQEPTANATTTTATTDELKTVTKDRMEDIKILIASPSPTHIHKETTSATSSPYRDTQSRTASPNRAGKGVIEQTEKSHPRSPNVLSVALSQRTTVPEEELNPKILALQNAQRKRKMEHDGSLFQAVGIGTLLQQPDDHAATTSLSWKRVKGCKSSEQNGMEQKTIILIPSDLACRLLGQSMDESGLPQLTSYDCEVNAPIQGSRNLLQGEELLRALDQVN
# Chain of Cytochrome P450 3A4 (Homo sapiens) (P08684 whole entry, looked up): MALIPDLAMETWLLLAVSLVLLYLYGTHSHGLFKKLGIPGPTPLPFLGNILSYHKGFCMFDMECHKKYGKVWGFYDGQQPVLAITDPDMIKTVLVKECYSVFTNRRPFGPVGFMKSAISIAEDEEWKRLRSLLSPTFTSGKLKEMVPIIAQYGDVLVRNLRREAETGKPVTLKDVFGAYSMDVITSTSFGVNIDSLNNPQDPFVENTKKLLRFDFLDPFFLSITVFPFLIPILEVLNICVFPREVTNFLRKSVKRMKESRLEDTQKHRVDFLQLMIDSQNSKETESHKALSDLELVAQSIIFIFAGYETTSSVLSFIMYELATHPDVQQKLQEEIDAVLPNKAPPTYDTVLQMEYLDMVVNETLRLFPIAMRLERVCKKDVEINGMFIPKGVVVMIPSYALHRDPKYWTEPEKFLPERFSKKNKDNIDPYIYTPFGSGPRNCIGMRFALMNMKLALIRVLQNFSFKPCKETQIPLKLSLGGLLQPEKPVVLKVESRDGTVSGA
smiles,measurement,setting,value
CCCCCCCCCCCCCCCO,outcome,[1],inactive
same,outcome,[2],inactive
same,outcome,[3],inactive
same,outcome,[4],inactive
same,outcome,[5],inactive
same,outcome,[6],inactive
same,outcome,[7],inactive
same,outcome,[8],inactive
same,outcome,[9],inactive
same,outcome,[10],inactive
same,outcome,[11],inactive
same,outcome,[12],inactive
same,outcome,[13],inactive
same,outcome,[14],inactive
same,outcome,[15],inactive
same,outcome,[16],inactive
same,outcome,[17],inactive
same,outcome,[18],inactive
same,outcome,[19],inactive
same,outcome,[20],inactive
Oc1ccc2c(c1)-c1ccccc1C2,outcome,[1],inactive
same,outcome,[2],inactive
same,outcome,[3],inactive
same,outcome,[4],inactive
same,outcome,[5],inactive
same,outcome,[6],inactive
same,outcome,[7],inactive
same,outcome,[8],inactive
same,outcome,[9],inactive
same,outcome,[10],inactive
same,outcome,[11],inactive
same,outcome,[12],inactive
same,AC50,[13],4.87 µM (active)
same,outcome,[14],inactive
same,outcome,[15],inactive
same,outcome,[16],inactive
same,outcome,[17],inactive
same,outcome,[18],inactive
same,outcome,[19],inactive
same,outcome,[20],inactive
Cn1c(=O)cc(Oc2ccc(F)cc2F)c2cnc(NCC(C)(C)O)nc21,outcome,[1],inactive
same,AC50,[2],50 µM (active)
same,AC50,[3],50 µM (active)
same,AC50,[4],50 µM (active)
same,outcome,[5],inactive
same,outcome,[6],inactive
same,outcome,[7],inactive
same,outcome,[8],inactive
same,AC50,[9],28.9 µM (active)
same,AC50,[10],50 µM (active)
same,outcome,[11],inactive
same,outcome,[12],inactive
same,outcome,[13],inactive
same,outcome,[14],inactive
same,outcome,[15],inactive
same,AC50,[16],9.17 µM (active)
same,outcome,[17],inactive
same,outcome,[18],inactive
same,outcome,[19],inactive
same,outcome,[20],inactive
